Measured values reported in the supplement of paper PMC6555819.

Experiments:
Assay in all cases: PBM binding z-score (relative to random genomic background probes); higher = stronger binding; sequences stand for … in GC…GCGATTGACAGCGTAGAATGAAGG
[1] = test system: FXR:RXRa (NR concentration 270 nM, RXRa partner concentration 90 nM)
Procedure, shortened: (§1)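 Each nuclear receptor dimer, without ligand, was incubated for 1 h on custom Agilent 4×180K protein-binding microarrays. Binding was detected with antibodies against each partner (one per run), and scanned fluorescence was regression-normalized. The binding z-scores are referenced to random human genomic background probes.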

[2] = test system: LXRa:RXRa (NR concentration 270 nM, RXRa partner concentration 90 nM)
Procedure, shortened: as §1

[3] = test system: LXRa homodimer (NR concentration 270 nM)
Procedure, shortened: as §1

[4] = test system: LXRb:RXRa (NR concentration 270 nM, RXRa partner concentration 90 nM)
Procedure, shortened: as §1

[5] = test system: LXRb homodimer (NR concentration 270 nM)
Procedure, shortened: as §1

[6] = test system: PPARa:RXRa (NR concentration 270 nM, RXRa partner concentration 90 nM)
Procedure, shortened: as §1

[7] = test system: PPARg:RXRa (NR concentration 180 nM, RXRa partner concentration 90 nM)
Procedure, shortened: as §1

[8] = test system: PPARg:RXRa 270nM:90nM, anti-RXR (NR concentration 270 nM, RXRa partner concentration 90 nM)
Procedure, shortened: as §1

[9] = test system: PPARg:RXRa 30nM:10nM, anti-RXR (NR concentration 30 nM, RXRa partner concentration 10 nM)
Procedure, shortened: as §1

[10] = test system: PPARg:RXRa 90nM:30nM, anti-RXR (NR concentration 90 nM, RXRa partner concentration 30 nM)
Procedure, shortened: as §1

[11] = test system: PPARg:RXRa DBDmut IVT, anti-RXR (DBD mutation: RXRa K156A/R161A, NR concentration 270 nM, RXRa partner concentration 90 nM)
Procedure, shortened: as §1

[12] = test system: PPARg:RXRa IVT, anti-PPARg (NR concentration 270 nM, RXRa partner concentration 90 nM)
Procedure, shortened: as §1

[13] = test system: PPARg DBDmut:RXRa IVT, anti-PPARg (DBD mutation: PPARg1 K132A/R137A, NR concentration 270 nM, RXRa partner concentration 90 nM)
Procedure, shortened: as §1

[14] = test system: PPARg DBDmut IVT, anti-PPARg (DBD mutation: PPARg1 K132A/R137A, NR concentration 270 nM)
Procedure, shortened: as §1

[15] = test system: PPARg homodimer (NR concentration 180 nM)
Procedure, shortened: as §1

[16] = test system: PXR:RXRa (NR concentration 270 nM, RXRa partner concentration 90 nM)
Procedure, shortened: as §1

[17] = test system: PXR homodimer (NR concentration 270 nM)
Procedure, shortened: as §1

[18] = test system: RARa:RXR (NR concentration 270 nM, RXRa partner concentration 90 nM)
Procedure, shortened: as §1

[19] = test system: RARa homodimer (NR concentration 270 nM)
Procedure, shortened: as §1

[20] = test system: RARb:RXRa (NR concentration 270 nM, RXRa partner concentration 90 nM)
Procedure, shortened: as §1

GGAACGTGGGCAAGTTGATAGCAGAGTTTGATGG
PBM binding z-score [1]: -0.957 | PBM binding z-score [2]: -0.763 | PBM binding z-score [3]: -0.666 | PBM binding z-score [4]: -0.678 | PBM binding z-score [5]: -0.982 | PBM binding z-score [6]: -0.579 | PBM binding z-score [7]: 0.382 | PBM binding z-score [8]: -0.458 | PBM binding z-score [9]: -0.337 | PBM binding z-score [10]: -0.422 | PBM binding z-score [11]: 0.19 | PBM binding z-score [12]: -0.544 | PBM binding z-score [13]: -0.762 | PBM binding z-score [14]: -0.713 | PBM binding z-score [15]: -0.313 | PBM binding z-score [16]: -0.46 | PBM binding z-score [17]: 0.121 | PBM binding z-score [18]: -0.634 | PBM binding z-score [19]: -0.639 | PBM binding z-score [20]: -0.191

GCTATTGGTTGAAAGGGCAACCGAATGATTCTCG
PBM binding z-score [1]: 0.353 | PBM binding z-score [2]: 0.664 | PBM binding z-score [3]: -0.156 | PBM binding z-score [4]: 0.954 | PBM binding z-score [5]: -0.225 | PBM binding z-score [6]: 2.36 | PBM binding z-score [7]: 2.29 | PBM binding z-score [8]: 4.34 | PBM binding z-score [9]: 1.94 | PBM binding z-score [10]: 4.37 | PBM binding z-score [11]: 0.217 | PBM binding z-score [12]: 0.624 | PBM binding z-score [13]: 0.114 | PBM binding z-score [14]: -0.668 | PBM binding z-score [15]: 0.512 | PBM binding z-score [16]: 0.73 | PBM binding z-score [17]: 0.0657 | PBM binding z-score [18]: 1.48 | PBM binding z-score [19]: 0.176 | PBM binding z-score [20]: 1.87

TACACAGGGTCAAAGGCCAGAGTACGAATGTCGA
PBM binding z-score [1]: 6.94 | PBM binding z-score [2]: 5.94 | PBM binding z-score [3]: 1.96 | PBM binding z-score [4]: 4.44 | PBM binding z-score [5]: 1.69 | PBM binding z-score [6]: 5.95 | PBM binding z-score [7]: 7.46 | PBM binding z-score [8]: 7.03 | PBM binding z-score [9]: 4.73 | PBM binding z-score [10]: 6.42 | PBM binding z-score [11]: 1.53 | PBM binding z-score [12]: 4.08 | PBM binding z-score [13]: 0.992 | PBM binding z-score [14]: 0.428 | PBM binding z-score [15]: 1.44 | PBM binding z-score [16]: 4.11 | PBM binding z-score [17]: 0.543 | PBM binding z-score [18]: 5.47 | PBM binding z-score [19]: 0.487 | PBM binding z-score [20]: 4.53

TCTATTAGTTGAGTAGGGCAACCGAAACAGCGGA
PBM binding z-score [1]: 0.117 | PBM binding z-score [2]: -0.0688 | PBM binding z-score [3]: -0.201 | PBM binding z-score [4]: 0.0431 | PBM binding z-score [5]: 0.0555 | PBM binding z-score [6]: 0.964 | PBM binding z-score [7]: 0.351 | PBM binding z-score [8]: 1.65 | PBM binding z-score [9]: 3.14 | PBM binding z-score [10]: 2.23 | PBM binding z-score [11]: 2.19 | PBM binding z-score [12]: 2.75 | PBM binding z-score [13]: 0.301 | PBM binding z-score [14]: 0.883 | PBM binding z-score [15]: 0.0171 | PBM binding z-score [16]: -0.0938 | PBM binding z-score [17]: -0.0884 | PBM binding z-score [18]: 0.248 | PBM binding z-score [19]: -0.221 | PBM binding z-score [20]: 0.507

GCTATTAGCTGAAAGGGCAACCGAATGATTCTCG
PBM binding z-score [1]: 0.0536 | PBM binding z-score [2]: 0.222 | PBM binding z-score [3]: -0.091 | PBM binding z-score [4]: 0.372 | PBM binding z-score [5]: -0.619 | PBM binding z-score [6]: 1.19 | PBM binding z-score [7]: 1.15 | PBM binding z-score [8]: 2.72 | PBM binding z-score [9]: 0.859 | PBM binding z-score [10]: 2.07 | PBM binding z-score [11]: 0.31 | PBM binding z-score [12]: 0.298 | PBM binding z-score [13]: -0.309 | PBM binding z-score [14]: -0.672 | PBM binding z-score [15]: 0.621 | PBM binding z-score [16]: 0.34 | PBM binding z-score [17]: -0.258 | PBM binding z-score [18]: 0.809 | PBM binding z-score [19]: -0.61 | PBM binding z-score [20]: 1.76

TCGAGTAGGTTACCTATGGGGCATTCAGCTTTCT
PBM binding z-score [1]: 0.0442 | PBM binding z-score [2]: 1.74 | PBM binding z-score [3]: -0.775 | PBM binding z-score [4]: 0.927 | PBM binding z-score [5]: -1.31 | PBM binding z-score [6]: 1.24 | PBM binding z-score [7]: 0.475 | PBM binding z-score [8]: 1.01 | PBM binding z-score [9]: 1.17 | PBM binding z-score [10]: 1.17 | PBM binding z-score [11]: 2.71 | PBM binding z-score [12]: 2.51 | PBM binding z-score [13]: -0.176 | PBM binding z-score [14]: -0.57 | PBM binding z-score [15]: -0.445 | PBM binding z-score [16]: 0.0182 | PBM binding z-score [17]: -0.655 | PBM binding z-score [18]: 0.469 | PBM binding z-score [19]: -0.643 | PBM binding z-score [20]: 0.753
